Assay results as given in PubChem BioAssay AID686971 (National Center for Advancing Translational Sciences (NCATS), 2013).
Hit rate of the full screen: of about 360,000 compounds, about 7,500 (2.1%) were called active. Not shown: some 8% with an inconclusive outcome. Shown is part of a subset that was picked to be rich in actives. Values without a mark were called inactive. Calls come from the whole dose curve; as a rule, active = well fitted cell-killing curve with a large enough effect; inconclusive = small, poorly fitted or top-dose-only effect, or effect the other way, or another doubt; inactive = no such curve, though single readings can be large or run the other way.

test: qHTS for induction of synthetic lethality in tumor cells producing 2HG: qHTS for the HT-1080-IDH1KD cell line; conditions: HT-1080 IDH1 knockdown viability, ATP luminescence, 48 h; series mostly up to 46.1 µM; activity, negative = toxicity: at the top concentration;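 for activity, negative = toxicity: 0% = DMSO wells and -100% = cell-free medium wells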
Method in brief: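 % activity derives from luminescence (CellTiter-Glo), normalised to DMSO and no-cell wells. HT-1080-IDH1KD cells, 750/well, had 48 h compound exposure at 37 °C.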
Potency is the fitted concentration of half-maximal effect.

Row | Compound | activity, negative = toxicity | Potency
1 | CC(=O)N/N=C(\C)c1ccc(Br)cc1Br | 0.294% | –
2 | CCCCC(=O)NC(c1ccc(OC)c(OC)c1)c1ccc2cccnc2c1O (centres undefined) | – | 2.91 µM (active)
3 | Cc1ccc(S(=O)(=O)N2CCCCC2)cc1NC(=O)CCNC(=O)c1ccccc1Cl | 3.61% | –
4 | C[C@]12CC[C@H](O)CC1=CCC1C2CC[C@@]2(C)C1CC[C@@H]2NC(=O)CCC(=O)O (some centres undefined) | 23.9% | –
5 | O=C(NCCc1ccc(Cl)cc1)c1cccc(N2CCCC2=O)c1 | -1.86% | –
6 | CC(C)C1CCN(C(=O)C2CCC(=O)N(C3CCCCCC3)C2)CC1 (centres undefined) | 4.14% | –
7 | Cc1cccc(-c2cnc(C(O)c3cc(C)cc(C)c3)[nH]2)c1 (centres undefined) | -12.6% | –
8 | O=C(Nc1ccc2c(c1)CCC2)c1cccc(S(=O)(=O)N2CCN(c3ccc(F)cc3)CC2)c1 | -0.473% | –
9 | COc1ccccc1NC1=NC(c2ccc(Cl)cc2)N=C(N)N1 (centres undefined) | – | 5.62 µM (active)
10 | CC(=O)Nc1cccc(Nc2ccc(C#N)cc2)c1 | 0.812% | –
11 | CN(C)C(CNC(=O)c1cc(Br)c(Br)s1)c1ccco1 (centres undefined) | -0.0129% | –
12 | Cn1c(NCc2cccnc2)nc2cc(-c3ccc(F)cc3)sc2c1=O | 0.818% | –
13 | CC(=O)N1CCN(Cc2cc(=O)oc3cc(C)ccc23)CC1 | -9.52% | –
14 | CCN1CCN(c2ccc([N+](=O)[O-])cc2C(=O)c2ccc(Cl)cc2)CC1 | – | 23.1 µM (active)
15 | CCOc1cccc(-n2nnnc2-c2ccc(OC)cc2)c1 | – | 4.61 µM (active)
16 | CN1c2ccc(C=O)c3c(C=O)ccc(c23)N(C)C1(C)C | – | 11.6 µM (active)
17 | CCOC(=O)COc1nc(C)cc(C(F)(F)F)c1C#N | 23.4% | –
18 | CCN(c1ccccc1)S(=O)(=O)c1ccc(C(=O)Nc2nccs2)cc1 | 10% | –
19 | O=C1OCCOC2CCCc3oc(-c4ccccc4)c1c32 (centres undefined) | 6.75% | –
20 | CCC(C)C(=O)Nc1ccccc1N1CCN(c2ccc(F)cc2)CC1 (centres undefined) | -20.9% | –
21 | COc1cccc(-c2cnc(C(O)c3ccccc3OC)[nH]2)c1 (centres undefined) | 21% | –
22 | CCNC(=O)C1(C)CCN(Cc2ccc(C(=O)OCC)o2)C1 (centres undefined) | 1.14% | –
23 | COc1ccc(N)cc1NC(=O)CN1CCOCC1 | 1.47% | –
24 | O=C1COc2ccc(S(=O)(=O)Nc3ccc(OC(F)(F)F)cc3)cc2N1 | -1.36% | –
25 | COc1ccc(CCn2c3c(c(=O)[nH]c2=S)CN(C(C)C)CN3)cc1OC | -12.1% | –

Row | Compound | activity, negative = toxicity | Potency
26 | COc1ccc(NC(=O)C2Cc3c(-c4cccc(NC(C)=O)c4)ccnc3O2)cc1OC (centres undefined) | -14.7% | –
27 | CC(CN1CCOCC1)OC(=O)c1ccc(Cl)cc1Cl (centres undefined) | 1.51% | –
28 | Cc1nnc(NC(=O)c2ccc3nccnc3c2)s1 | 18.6% | –
29 | COc1ccc(-c2nnc(SC(C)C(=O)NC3CC3)o2)cc1 (centres undefined) | -2.36% | –
30 | CC(=O)OC1CCC2(C)C(=CCC3C4CC(=O)N(O)C(=O)C4(C)CCC32)C1 (centres undefined) | – | 25.9 µM (active)
31 | Cc1nc(N2CCOCC2)c2c(C)c(C(=O)Nc3ccc(C(F)(F)F)cc3)sc2n1 | – | 20.6 µM (active)
32 | CCC(=O)N1CCCC1(C)C(=O)Nc1ccc2c(c1)CCN2C(C)=O (centres undefined) | 18% | –
33 | O=C(NCc1ccccc1)C1c2ccccc2OCC(=O)N1CCCN1CCOCC1 (centres undefined) | 8.29% | –
34 | O=C(c1ncn2c1c(=O)[nH]c1ccccc12)N1CCc2ccccc2C1 | 0.374% | –
35 | O=C(Nc1cccc2cccnc12)c1ccc2sc([C@H]3C[C@H](O)[C@@H](CO)O3)nc2c1 | -23.2% | –
36 | Cc1[nH]n(C)c(=O)c1C(=O)c1c(-c2c(Cl)cccc2Cl)noc1C | – | 16.4 µM (active)
37 | Cc1ccc(NC(=S)N(CCN2CCCCC2)Cc2ccco2)cc1C | -5.58% | –
38 | Cn1c(CCN2CCN(c3ccccn3)CC2)nc2cc(NS(=O)(=O)c3ccc(F)cc3)ccc21 | -25.1% | –
39 | O=C(/C=C/NNC(=O)c1cccc(Br)c1)c1ccccc1 | -10.2% | –
40 | Cc1ccc([C@H]2C[C@H](O)[C@@H](n3cc(COC(=O)c4ccccc4)nn3)CN2CC2CCCCC2)cc1 | 3.18% | –
41 | CC(=O)NC(c1ccccc1)c1nc(-c2ccccc2C)cs1 (centres undefined) | 2.07% | –
42 | O=C1NC(Cc2ccccc2)c2nc3ccc(Br)cc3c(=O)n2-c2cc3ccccc3cc21 (centres undefined) | -9.22% | –
43 | O=C(CCc1ccc(O)cc1)NN=Cc1cc(Br)ccc1O | – | 16.4 µM (active)
44 | Cc1cc(C)nc(SCc2ccccc2C#N)n1 | -4.58% | –
45 | C[C@@H]1CC[C@@]2(OC1)O[C@H]1C[C@H]3[C@@H]4CC=C5C[C@@H](O)[C@H](O)C[C@]5(C)C4CC[C@]3(C)[C@H]1[C@@H]2C (some centres undefined) | 0% | –
46 | Cc1ccc(-c2csc(-c3cc(C)on3)n2)cc1 | 21.4% | –
47 | Brc1ccc2nc(-c3ccccc3)c(Cc3ccccc3)n2c1 | 18.4% | –
48 | CCCOc1ccc(F)cc1-c1cc(C(=O)NCc2ccc(F)cc2)[nH]n1 | -15.1% | –
49 | CCNC(=O)C1(C)CCCN1C(=O)c1ccc(N(C)C)cc1 (centres undefined) | 18.9% | –
